# Test results: PubChem BioAssay AID2540 (Sanford-Burnham Center for Chemical Genomics, 2010)
# Among all 330,000 compounds or so, about 4,100 (1.2%) were called active. Only a selection was taken, and actives are over-represented in it overall. Unmarked numbers belong to inactive results. Cut-off read from the data, not from the text of the source: active = inhibition above about 50%; inactive = the rest.
# Molecular target: Sentrin-specific protease 8 (Homo sapiens) (UniProt Q96LD8)
# Test: SENP8 protease inhibitors, primary screen, biochemical, luminescence (AID 2540)
# Conditions: purified SENP8, Z-RLRGG-aminoluciferin cleavage, at 10 µM, active compounds read high
# Chain of Sentrin-specific protease 8 (Homo sapiens) (Q96LD8 whole entry, looked up): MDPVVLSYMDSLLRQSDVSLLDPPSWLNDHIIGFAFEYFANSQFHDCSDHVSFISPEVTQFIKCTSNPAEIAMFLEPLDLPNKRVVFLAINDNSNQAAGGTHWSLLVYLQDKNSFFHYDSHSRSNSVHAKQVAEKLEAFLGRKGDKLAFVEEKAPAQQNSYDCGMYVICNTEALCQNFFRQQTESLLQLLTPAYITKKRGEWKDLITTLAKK
row,SMILES,inhibition
1,Cc1cnc(NC(=O)c2ccccn2)s1,66.9% (active)
2,C(=N\Nc1ccc2ccccc2n1)/c1ccc2c(c1)OCO2,93.1% (active)
3,CCN(C(=O)COC(=O)CCC(=O)c1cccs1)C1CCCCC1,-2.61%
4,COc1ccc(-c2csc(NC(=O)COC(=O)Cc3ccc(Cl)cc3Cl)n2)cc1,2.3%
5,CN(C)c1nnnn1-c1ccc(Cl)cc1,2.64%
6,CCCn1c(CCNc2nc(-c3ccc(OC)cc3)cs2)nc2ccccc21,1.24%
7,C/C(=N/OC(=O)c1cccc(C(F)(F)F)c1)c1cnccn1,-12.8%
8,COC(=O)c1ccc(NC(=O)Nc2ccc(C)cc2)cc1,-16%
9,CCOCCc1nn2c(=O)cc(CSCC(=O)Nc3cccc(C)c3C)nc2s1,-0.564%
10,O=C(Nc1ccccc1C(F)(F)F)N1CCCC1c1cccnc1 (configuration not stated),1.35%
11,Cc1ccc(C(c2nnnn2CS(=O)(=O)c2ccc(C)cc2)N2CCC(C)CC2)cc1 (configuration not stated),4.98%
12,CC(C)n1cnc2c(NCc3ccccc3)cc(OCC3CCN(C)CC3)cc21,44.5%
13,O=C(COC(=O)c1ccncc1)c1ccccc1,-23.2%
14,CCOC(=O)C(C)n1cnc2c(nnn2-c2cccc(OC)c2)c1=O (configuration not stated),-4.12%
15,O=c1[nH]cnc(O)c1C(c1ccc(F)cc1)c1c(O)nc[nH]c1=O,-12.7%
16,Cc1oc(-c2cccc(Cl)c2)[n+]([O-])c1C,-7.45%
17,COc1ccc(C2=Nc3cc(C)ccc3OC2)cc1,67.5% (active)
18,O=C(O)/C=C/c1ccc2c(c1)OCCO2,1.06%
19,CNS(=O)(=O)c1cccc(C(=O)OCC(=O)N2c3ccccc3NC(=O)C2(C)C)c1,-16.6%
20,O=[N+]([O-])c1ccc(C=Nc2ccc(Cl)cc2Cl)s1,59.6% (active)
21,O=C(/C=C/c1ccc2c(c1)OCO2)NCc1ccc(F)cc1,-4.04%

row,SMILES,inhibition
1,O=C(COC(=O)c1ccccn1)NNC(=O)c1ccc(Br)cc1,0.814%
2,O=C(N/N=C/c1sc(N2CCCCC2)nc1-c1cccs1)c1cccnc1,-8.56%
3,COc1cccc(C(=O)NNC(=O)c2cccc(F)c2)c1,-1.03%
4,Cc1c(Cl)cccc1NC(=O)NCc1ccc(C)n1C,-0.511%
5,Cc1ccc(N2CC(C(=O)Nc3cc(Cl)ccc3-n3cncn3)CC2=O)cc1 (configuration not stated),10.6%
6,CC(C)(C)c1cc(C(=O)N/N=C/c2ccc([N+](=O)[O-])s2)n[nH]1,20.8%
7,O=C1c2ccccc2C(=O)N1CCC#Cc1ccc2cc(C3(O)CCCCC3)oc(=O)c2c1,-2.91%
8,O=C(Nc1ccn(Cc2ccccc2F)n1)c1ccc(COc2ccc(Cl)cc2Cl)o1,8.53%
9,COc1ccc(C(=O)Nc2ccccc2C(=O)N/N=C/c2ccc(O)c(OC)c2)cc1,96.1% (active)
10,CC(C)CCN(C(=O)c1csnn1)C(C(=O)NC1CCCC1)c1ccccc1 (configuration not stated),-0.251%
11,COC(=O)c1ccc(NCC(=O)N2CCCCCC2)cc1,-5.06%
12,COc1ccc(CCc2nc(-c3cccs3)no2)cc1,-14.5%
13,O=C(/C=C/c1ccc2c(c1)OCCO2)c1ccc(O)cc1,76.9% (active)
14,CN1C(C(=O)NCc2ccco2)CC2Cn3c(nc4ccccc43)C21 (configuration not stated),-18.3%
15,Cc1cccc(Nc2nc(-c3ccccc3)cs2)n1,81.3% (active)
16,Clc1ccc(Nc2ccc3ccccc3n2)cc1,82.3% (active)
17,Cc1ccc(-c2nc(-c3ccncc3)no2)c(C)c1,42.8%
18,CN1CCN(c2ccc(NC(=O)c3ccc4c(c3)OCCO4)cc2Cl)CC1,3.49%
19,Cc1nn(CC(=O)Nc2ccc(C#N)cc2)c(C)c1[N+](=O)[O-],-9.74%
20,COc1ccc(/C=N/Nc2ccccc2C(=O)O)cc1,96.1% (active)
21,CCCc1cc(C(=O)Nc2ccc(C(=O)OC)cc2)cs1,-3.33%

row,SMILES,inhibition
1,CCCCCC(=O)N1CCN(S(=O)(=O)c2ccc3c(c2)OCCCO3)CC1,0.168%
2,COc1ccc(/C=N/OCC(=O)N(Cc2ccccc2)c2ccccc2C(=O)O)cc1,-0.249%
3,CCCCOc1ccc(-c2nnc(-c3ccco3)o2)cc1,64.8% (active)
4,NC1=NC(=O)C(Cc2cccc(Cl)c2)S1 (configuration not stated),-2.31%
5,CCN(C(=O)COc1cccnc1[N+](=O)[O-])C1CCS(=O)(=O)C1 (configuration not stated),1.37%
6,Cc1ccc(-n2nc3ccc(NC(=O)/C=C/c4ccco4)cc3n2)cc1C,15.4%
7,CCN(C(=O)CSc1nnc(-c2ccncc2)o1)c1ccccc1,-5.88%
8,O=C(Nc1cccc2cccnc12)c1cccc(Cl)c1,8.84%
9,O=C(CSC(=S)N1CCOCC1)c1ccccc1,59.3% (active)
10,CCOc1ccc(C(=O)CCN2CCOCC2)cc1,-4.08%
11,CCN(CC)C(=O)CSc1ncnc2c1cnn2-c1ccccc1,2.66%
12,CC1(C)C/C(=N/Nc2ccc([N+](=O)[O-])cc2[N+](=O)[O-])C(C)(C)O1,-5.03%
13,O=C(Nc1sc2c(c1-c1nc3ccccc3[nH]1)CCCC2)C1CC1,-0.363%
14,CSc1ccc(/C=N\NC(=O)CC(=O)NC(C)C)cc1,5.31%
15,C=CCN(C(=O)Nc1ccc2c(c1)nc(C)n2C)c1ccccc1,0.305%
16,C[C@@H]1CC[C@]2(O[C@@H](CCO)C[C@H](O)[C@H]2O)O1,1.7%
17,NC(=O)c1ccc(Nc2ccc3c(c2)CCC3)c([N+](=O)[O-])c1,-12.7%
18,Cc1ccc(C)c(-n2c(SCC(=O)O)nc3sc4c(c3c2=O)CCCC4)c1,-9.61%
19,COc1ccc(C(=O)OCC(=O)Nc2ccc3[nH]c(=O)[nH]c3c2)c(OC)c1OC,2.13%
20,CCC(C)NC(=O)/C=C/c1ccc(S(=O)(=O)NCc2ccco2)cc1 (configuration not stated),-7.51%
